Data: the supplement of paper PMC3334620
In all, about 33,000 sequences were measured (“E-score (-0.5 to 0.5)”: median about -0.011, highest 2% from about 0.28 on). What follows is part of a selection rich in the highest values, with near analogues and random picks from the rest.

biological target: T1, Gcr1 (UniProt P07261); test: PBM E-score (8-mer binding enrichment) (E-score (-0.5 to 0.5)); higher = stronger / more preferred TF binding; conditions: protein concentration: 100 nM; construct: GST-full length
T1 sequence: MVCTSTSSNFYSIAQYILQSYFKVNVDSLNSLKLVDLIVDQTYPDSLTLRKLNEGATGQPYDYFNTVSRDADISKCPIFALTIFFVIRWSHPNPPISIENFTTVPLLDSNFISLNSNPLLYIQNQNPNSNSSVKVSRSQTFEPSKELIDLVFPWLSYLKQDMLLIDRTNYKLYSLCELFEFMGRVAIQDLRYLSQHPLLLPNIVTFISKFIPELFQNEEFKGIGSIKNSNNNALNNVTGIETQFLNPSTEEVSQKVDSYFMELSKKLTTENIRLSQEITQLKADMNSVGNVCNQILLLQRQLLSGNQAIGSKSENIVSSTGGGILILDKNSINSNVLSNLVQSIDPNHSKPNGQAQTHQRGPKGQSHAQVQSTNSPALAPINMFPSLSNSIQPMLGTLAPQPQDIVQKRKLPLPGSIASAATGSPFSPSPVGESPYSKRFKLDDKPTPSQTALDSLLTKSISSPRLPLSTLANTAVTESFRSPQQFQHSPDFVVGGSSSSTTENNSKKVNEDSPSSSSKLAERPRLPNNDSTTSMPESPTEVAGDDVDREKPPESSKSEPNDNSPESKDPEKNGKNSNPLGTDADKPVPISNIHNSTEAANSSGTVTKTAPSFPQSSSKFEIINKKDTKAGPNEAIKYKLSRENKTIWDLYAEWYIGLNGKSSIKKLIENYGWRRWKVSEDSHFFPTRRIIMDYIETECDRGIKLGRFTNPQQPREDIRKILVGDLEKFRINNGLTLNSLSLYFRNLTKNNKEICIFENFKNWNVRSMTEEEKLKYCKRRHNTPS
Summary of the method: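 Each ungapped eight-base word and its reverse complement, pooled, received an E-score from the Universal PBM Analysis Suite. Underlying scans, normalised with masliner, recorded fluorescent anti-GST bound to GST-tagged yeast transcription factors. These were applied at about 100-200 nM to universal all-10-mer Agilent arrays double-stranded by primer extension.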

Sequence	PBM E-score
ACTTCCAA	0.303
AAATCTTA	0.111
CCTACTAC	-0.0926
AATTTACT	0.155
ACTTCCCC	0.0219
CAGGCGCG	-0.0119
CAGCAGCC	0.359
CCCGGGAC	0.21
ATATATTA	0.0581
CGGGAAAC	0.191
ACTACTCC	0.0438
GCCTTCGA	-0.126
ACGTTCAC	-0.22
ACTGCCAA	0.0668
AGAGTGGG	0.177
GGGGACCC	0.291
AAGAAACC	0.0595
GTATCCCA	0.339
AAGTCTCG	-0.336
AAATTGTG	-0.0559
AAGAAAAT	0.304
CCTGGAAC	-0.0042
CGTCCAGA	0.233
GCGATCAC	-0.0279
CACCGAGA	-0.00934

Sequence	PBM E-score
TCAGGCCA	-0.118
AACAGTGC	-0.142
AGGTAGTC	0.072
AAGTGGAG	0.141
AAGTTCAA	0.0288
AGTGGCAA	0.088
AATCGCAA	0.0343
AGATCAGA	-0.0273
GGTCGGAC	-0.206
GGTTTCCA	0.119
CAAGAAAA	0.248
CGAAAGGC	0.0349
CTTTGGAC	-0.147
AAGGAACT	0.0335
AGCATCCA	0.457
ACAGCAGT	-0.0218
CCTAAATA	0.129
AGCTGCCA	0.385
ACGTGTTA	-0.0746
TCGCACCA	0.0244
GGCTCCCA	0.348
CCGGAAGA	0.043
CAAGTGGA	0.181
AGGTTTTC	0.0618
AACATCCA	0.193

Sequence	PBM E-score
CTCGGCGC	0.159
AAAACTGG	0.254
CAGCTTCG	0.328
GGACCGAA	0.0294
AGGGTTCG	-0.0648
AACGGGGA	-0.00775
CGATCGAC	-0.154
GCCACTAA	0.366
GGATCCCA	0.391
ACGGCTCG	-0.105
CGCTCCGA	-0.0796
CGGGCATC	0.282
GCTAGCAC	-0.0767
GCGGCGGA	0.0513
GTATCGCA	-0.00444
AGTGTCCA	0.057
AACGCGGT	-0.107
AGCACCCC	0.131
CACTGTAG	-0.115
CTGGCGCC	0.319
GAAGGGAC	-0.279
CGATCCCC	0.111
CAGGAATA	0.134
GGGCGCCC	0.459
GCTGCCAC	0.301

Sequence	PBM E-score
ATGGGCCA	-0.112
AACGTCCT	0.043
AACAAGTG	0.0405
CCTGGAAG	0.0765
CGTGGTGA	-0.09
CTTCCGAC	-0.00712
CGTATCTC	0.0698
GGTGTTCA	0.106
AACACCTT	-0.0171
AGCACCAG	0.156
CAATGGCA	-0.159
ATCTTCGC	-0.0394
AAGCGCCT	0.0782
GAGTACCC	-0.0644
AAAGCTCC	-0.0149
ATCTGGAC	0.133
CCCATCAC	-0.136
CCCGAAAG	0.224
CCGTCTAA	0.0045
CGTAGGGC	-0.108
AACTGCCT	-0.0496
TCCGACAA	-0.0648
CGCTTTCC	-0.0681
AGATGCCA	0.385
AGTCTAGC	0.0246

Sequence	PBM E-score
AGTGCTCC	-0.116
ACAAGATG	0.294
AGAATACG	0.182
TGGCACAA	-0.0481
GATTCCAC	0.382
GAAGAGAA	0.0371
ATATACTA	0.174
CCACCATC	0.0892
GTAAAGAC	-0.129
TCCTATAA	0.334
GTCGCCTA	0.0571
CCGGCGCA	-0.0778
CTCAGAAA	-0.133
AACCAGTA	0.315
CGCGCCCC	0.243
CGAGACAG	-0.0925
TAAGAAGA	0.243
ACGTCTCC	0.101
GATGCCAC	0.342
CTAATTTC	0.189
CATGCGTC	-0.0513
GTTAAATA	0.0652
AGCAGCTA	0.273
ACAGCCGC	-0.0946
CGCGCATC	0.252

Sequence	PBM E-score
GCTCGACC	0.00687
CGAACCCC	0.0243
GGGATCAC	-0.137
GCCGGCTA	-0.145
AGCCACAA	0.15
CCCTTGCA	-0.097
AAGGCCTT	-0.343
CGCAGCCA	0.365
AGGCGTCG	-0.0284
CGCAATTC	0.0283
GGAACCAC	0.284
AATCTGGA	0.257
CCGGCGCC	0.317
AGATCCAC	0.183
AACCAGAA	0.281
CGGCACCC	0.381
GCGTCTCA	0.146
AATTCGAT	-0.0107
AGACCCAT	-0.152
CGACGAAG	-0.219
AGAACCCC	0.0794
AGCGTCAA	0.0252
ATAGGAAG	0.414
ACGCTGAT	-0.0742
CGAGTCCC	0.168

Sequence	PBM E-score
GAGGATGA	-0.0555
CGATTTAC	-0.039
ATCAGGAG	0.0606
CATCACGG	-0.01
ATCCGACA	-0.019
GGAACCAA	0.31
CGGGCAGA	-0.0209
CGGTATCC	0.282
ATGGCGCG	0.116
CGCAGGCG	0.00025
CTTTCTAC	0.0892
AATGGAAG	0.27
GGGTGGAA	-0.113
CGAACTAC	0.00469
AAAGTGGC	0.295
GTATGTCA	0.136
AAATCTGG	0.292
GCCTTCTA	0.131
GACCATAC	0.159
CCAGAAGC	0.357
AGCACCAT	0.282
CCACCGCC	-0.0958
